Seven compounds from PubChem BioAssay can be followed below.

Molecules are shown by their SMILES. Active and inactive are the calls of the source.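 Rule for the calls, unless noted: active = percent response above 42, roughly 3 SD of non-fluorescent test compounds; inactive = the rest.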

In general, inhibition refers to the change of the read-out against control, counted positive when it falls.

Assay [1] can be described thus: reduced mouse 2C T cell binding to pMHC/ICAM-1 vesicles – MLPCN validation set, flow cytometry, LFA-1/ICAM-1 modulator project, pilot screen (AID 2523;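 active = response below a set limit, under 55% cells CD8-positive and vesicle-bound, and CD8 cells' 90th-percentile brightness under 279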;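 for vesicle binding response: mean PE anti-B7-1 fluorescence of CD8+ cells relative to row control; 100% = QL9-loaded vesicles with DMSO vehicle in the same plate row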). The settings on record: 2C mouse CD8+ T cells, at 7 µM, stronger effect = lower value; double positive events: measured here: CD8+/vesicle+ event percentage. In general terms: In flow cytometry, cells or beads pass a laser one at a time.

Assay [2] concerns the target Integrin beta-1 (Homo sapiens) + Integrin alpha-4 (Homo sapiens) (UniProt P13612+P05556). Description: alpha4beta1 integrin LIBS antibody binding reduction – U937 cells, HUTS-21 mAb, flow cytometry, validation set, VLA-4 allosteric modulator project, pilot screen (AID 2674;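 active = inhibition above 50%, about 3 SD of the validation set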;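 note: antibody binding induced by the VLA-4 ligand LDV present at three times its Kd; 0% = LDV ligand with antibody and no compound and 100% = antibody without LDV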). The settings on record: HUTS-21 LIBS mAb binding, at 6.7 µM, stronger effect = higher value, binding induced by LDV ligand.

The nature of assay [3]: calorie-restriction mimetic ROS inhibitors, yeast – validation compound set, pilot screen (AID 2706;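 active = superoxide response below 65% of plate, a cut near 3 SD across the whole screen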;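 note: yeast exposed to compound for one week at 30 degrees C before staining; 100% = mean of all compound wells on the same plate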). The settings on record: S. cerevisiae aging, superoxide DHE fluorescence; at 10 µM, stronger effect = lower value.
For assay [4], the target named is Beta-adrenergic receptor kinase 1 (Homo sapiens) (UniProt P25098). In words: GRK2 binders displacing RNA aptamer, biochemical, validation, human GRK2, bead flow cytometry (AID 488806;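 active = aptamer binding inhibition above 30%, about 3 SD of noise from non-fluorescent compounds; inactive = inhibition at or below 30%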). The settings on record: bead-bound GRK2, FAM-aptamer displacement, at 10 µM, stronger effect = higher value.
Beta-adrenergic receptor kinase 1 (Homo sapiens), sequence (P25098 whole entry, looked up): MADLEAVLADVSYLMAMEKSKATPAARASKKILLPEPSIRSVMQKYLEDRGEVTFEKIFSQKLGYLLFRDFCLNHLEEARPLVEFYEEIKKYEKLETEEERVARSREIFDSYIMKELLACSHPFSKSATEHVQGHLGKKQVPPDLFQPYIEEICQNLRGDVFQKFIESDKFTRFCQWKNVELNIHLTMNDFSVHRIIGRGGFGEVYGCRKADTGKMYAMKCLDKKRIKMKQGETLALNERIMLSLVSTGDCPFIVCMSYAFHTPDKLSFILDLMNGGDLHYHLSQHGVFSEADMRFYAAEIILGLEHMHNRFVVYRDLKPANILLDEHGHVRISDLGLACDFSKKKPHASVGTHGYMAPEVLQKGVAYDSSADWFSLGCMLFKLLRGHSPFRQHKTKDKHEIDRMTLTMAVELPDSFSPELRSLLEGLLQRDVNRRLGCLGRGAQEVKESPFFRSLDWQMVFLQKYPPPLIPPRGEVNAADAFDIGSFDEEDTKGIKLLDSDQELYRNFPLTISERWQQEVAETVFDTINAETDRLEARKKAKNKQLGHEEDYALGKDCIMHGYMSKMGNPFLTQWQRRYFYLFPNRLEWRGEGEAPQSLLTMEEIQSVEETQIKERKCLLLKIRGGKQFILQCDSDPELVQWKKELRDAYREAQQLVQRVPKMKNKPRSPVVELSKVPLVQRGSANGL
For assay [5], the target named is Beta-2 adrenergic receptor (Homo sapiens) (UniProt P07550). Description: agonist-induced loss of surface beta2AR – cell-based, FAP fluorogen, flow cytometry, validation set, pilot screen (AID 504459).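 Note: agonist-driven loss of surface beta2AR via internalization measured by FAP dye flow cytometry.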 The settings on record: Am2.2-beta2AR cells, at 10 µM, stronger effect = higher value.
Beta-2 adrenergic receptor (Homo sapiens), sequence (P07550 whole entry, looked up): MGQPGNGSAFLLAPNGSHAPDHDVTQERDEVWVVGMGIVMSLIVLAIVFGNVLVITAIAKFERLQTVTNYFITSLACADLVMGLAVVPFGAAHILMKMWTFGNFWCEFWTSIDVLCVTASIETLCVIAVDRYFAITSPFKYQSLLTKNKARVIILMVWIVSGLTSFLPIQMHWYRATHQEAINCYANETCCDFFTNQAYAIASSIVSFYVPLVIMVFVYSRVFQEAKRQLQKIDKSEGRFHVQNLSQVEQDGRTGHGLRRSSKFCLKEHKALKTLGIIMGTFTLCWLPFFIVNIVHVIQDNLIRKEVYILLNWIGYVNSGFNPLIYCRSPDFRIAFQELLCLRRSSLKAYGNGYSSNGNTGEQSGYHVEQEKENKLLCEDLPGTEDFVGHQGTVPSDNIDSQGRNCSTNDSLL
In assay [6] the target is AP-2 complex subunit beta (Homo sapiens) (UniProt P63010). Description: beta-arrestin/AP2 interaction blockers – biochemical, validation set, GST-AP2 beads, flow cytometry, pilot screen (AID 504541;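 active = inhibition above 54%, about 3 SD of non-fluorescent compounds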;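 note: AP2 carries R879A mutation and is captured from E. coli lysate; bead-bound FITC arrestin peptide fluorescence measuring arrestin peptide binding to AP2; 0% = DMSO wells and 100% = excess unlabeled arrestin peptide control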). The settings on record: FITC arrestin peptide, at 10 µM, stronger effect = higher value, AP2 beta2 appendage fragment, R879A mutant.
AP-2 complex subunit beta (Homo sapiens), sequence (P63010 whole entry, looked up, the tested form may be a part, one chain of several): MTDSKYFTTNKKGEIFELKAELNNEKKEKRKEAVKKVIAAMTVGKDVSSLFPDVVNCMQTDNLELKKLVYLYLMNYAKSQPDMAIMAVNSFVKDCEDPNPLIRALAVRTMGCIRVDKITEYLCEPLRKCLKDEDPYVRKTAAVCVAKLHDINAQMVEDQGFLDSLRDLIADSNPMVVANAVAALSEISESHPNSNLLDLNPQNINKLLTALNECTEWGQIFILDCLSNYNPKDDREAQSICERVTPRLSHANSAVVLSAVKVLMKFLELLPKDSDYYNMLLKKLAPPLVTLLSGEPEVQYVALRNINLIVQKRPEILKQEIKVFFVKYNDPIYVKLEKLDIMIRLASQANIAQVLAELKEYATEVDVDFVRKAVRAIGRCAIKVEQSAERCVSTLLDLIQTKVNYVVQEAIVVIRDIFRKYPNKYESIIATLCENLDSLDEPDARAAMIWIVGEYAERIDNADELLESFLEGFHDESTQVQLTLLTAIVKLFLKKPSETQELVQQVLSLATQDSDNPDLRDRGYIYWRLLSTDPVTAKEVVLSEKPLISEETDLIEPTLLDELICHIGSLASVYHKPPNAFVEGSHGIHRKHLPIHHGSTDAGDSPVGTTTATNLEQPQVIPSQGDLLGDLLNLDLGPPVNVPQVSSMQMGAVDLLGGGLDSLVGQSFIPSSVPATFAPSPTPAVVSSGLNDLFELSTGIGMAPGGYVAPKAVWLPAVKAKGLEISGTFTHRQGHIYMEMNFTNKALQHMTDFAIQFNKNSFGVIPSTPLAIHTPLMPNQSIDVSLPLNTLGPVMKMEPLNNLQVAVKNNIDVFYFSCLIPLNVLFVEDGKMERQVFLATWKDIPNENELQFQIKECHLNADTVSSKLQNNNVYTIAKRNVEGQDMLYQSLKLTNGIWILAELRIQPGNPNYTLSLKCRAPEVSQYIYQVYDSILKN
Assay [7] can be described thus: cytosolic pH regulators acting via V-ATPase – S. cerevisiae, pHLuorin, HTS validation (AID 504600; in the data active = response above about 15%;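 note: plate controls were DMSO for no effect and reference compound for full effect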). The settings on record: V-ATPase proton transport, at 10 µM, stronger effect = higher value.
Assay [8] has as its system anti-desmoglein-3 scFv antibody binding to human DSG3. Description: blockers of pathogenic pemphigus antibody–desmoglein-3 binding – biochemical, validation compound set, bead-based, flow cytometry, pilot screen (AID 588368;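 active = binding below the plate cutoff, the plate median minus 3 SD, with a reading above zero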;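 note: signal is the median channel fluorescence of bead-bound GFP antibody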). The settings on record: Protein G beads, DSG3-Fc, scFv-GFP binding, at 10 µM, stronger effect = lower value.
Assay [9] is described as follows: Nile Red efflux blockade in pump-expressing yeast – validation compound set, multiplex, phenotypic, pilot screen (AID 588506;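 active = efflux inhibition above 0.42, the validation set average plus 4 SD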;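 note: Nile Red retained in cells so higher fluorescence means more efflux inhibition; 0 = negative control wells and 1 = enniatin B 25 µM full block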). The settings on record: S. cerevisiae pump-expressing triplex, Nile Red efflux flow cytometry; at 10 µM; stronger effect = higher value; the pumps come from Candida albicans.
Assay [10] deals with ATP-binding cassette sub-family B member 6 (Homo sapiens) (UniProt Q9NP58). In words: blockers of ABCB6-driven porphyrin uptake – K562-ABCB6 cells, flow cytometry, validation set, pilot screen (AID 588550;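 active = inhibition above the screen-wide mean plus 3 SD, about 51%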;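 note: 0% = DMSO wells and 100% = benzethonium chloride 70 µM positive control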). The settings on record: K562-ABCB6 porphyrin accumulation, 1 h, at 10 µM, stronger effect = higher value.
ATP-binding cassette sub-family B member 6 (Homo sapiens), sequence (Q9NP58 whole entry, looked up): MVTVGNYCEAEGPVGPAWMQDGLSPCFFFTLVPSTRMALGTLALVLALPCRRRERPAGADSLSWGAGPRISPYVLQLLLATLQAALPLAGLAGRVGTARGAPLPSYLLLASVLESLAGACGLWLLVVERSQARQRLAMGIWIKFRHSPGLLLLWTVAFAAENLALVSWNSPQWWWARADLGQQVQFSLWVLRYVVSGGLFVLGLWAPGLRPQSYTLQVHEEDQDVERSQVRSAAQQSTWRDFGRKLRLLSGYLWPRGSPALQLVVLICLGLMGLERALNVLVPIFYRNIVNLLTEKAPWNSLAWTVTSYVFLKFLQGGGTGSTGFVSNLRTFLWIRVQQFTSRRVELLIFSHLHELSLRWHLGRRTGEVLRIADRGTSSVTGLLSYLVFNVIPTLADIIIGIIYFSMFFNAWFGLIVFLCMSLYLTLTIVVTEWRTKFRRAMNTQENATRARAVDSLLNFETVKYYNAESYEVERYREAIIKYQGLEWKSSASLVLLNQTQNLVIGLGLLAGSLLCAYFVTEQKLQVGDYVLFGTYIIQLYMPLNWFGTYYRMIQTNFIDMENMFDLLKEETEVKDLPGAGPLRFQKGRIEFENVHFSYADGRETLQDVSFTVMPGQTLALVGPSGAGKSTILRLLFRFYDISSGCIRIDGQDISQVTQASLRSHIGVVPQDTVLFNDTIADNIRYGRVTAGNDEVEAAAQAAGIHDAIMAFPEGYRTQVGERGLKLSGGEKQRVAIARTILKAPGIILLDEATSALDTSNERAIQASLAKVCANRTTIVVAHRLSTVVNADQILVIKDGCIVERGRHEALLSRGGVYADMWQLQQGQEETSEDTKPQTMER
Assay [11] in a line: AML differentiation inducers, ER-HoxA9 marrow cells – cell-based, GFP/MAC1 double positive, flow cytometry, validation set, primary screen (AID 588685;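 active = differentiation response of at least 50%, scaled between solvent and reference control, from cells with both markers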;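 note: compound exposure lasts four days before antibody staining and flow analysis; 0% = DMSO wells and 100% = 5 µM fulvestrant positive control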). The settings on record: stronger effect = higher value, normalized: vehicle 0, fulvestrant 100.

Integrin beta-1 (Homo sapiens) + Integrin alpha-4 (Homo sapiens), sequence (P05556 whole entry, looked up): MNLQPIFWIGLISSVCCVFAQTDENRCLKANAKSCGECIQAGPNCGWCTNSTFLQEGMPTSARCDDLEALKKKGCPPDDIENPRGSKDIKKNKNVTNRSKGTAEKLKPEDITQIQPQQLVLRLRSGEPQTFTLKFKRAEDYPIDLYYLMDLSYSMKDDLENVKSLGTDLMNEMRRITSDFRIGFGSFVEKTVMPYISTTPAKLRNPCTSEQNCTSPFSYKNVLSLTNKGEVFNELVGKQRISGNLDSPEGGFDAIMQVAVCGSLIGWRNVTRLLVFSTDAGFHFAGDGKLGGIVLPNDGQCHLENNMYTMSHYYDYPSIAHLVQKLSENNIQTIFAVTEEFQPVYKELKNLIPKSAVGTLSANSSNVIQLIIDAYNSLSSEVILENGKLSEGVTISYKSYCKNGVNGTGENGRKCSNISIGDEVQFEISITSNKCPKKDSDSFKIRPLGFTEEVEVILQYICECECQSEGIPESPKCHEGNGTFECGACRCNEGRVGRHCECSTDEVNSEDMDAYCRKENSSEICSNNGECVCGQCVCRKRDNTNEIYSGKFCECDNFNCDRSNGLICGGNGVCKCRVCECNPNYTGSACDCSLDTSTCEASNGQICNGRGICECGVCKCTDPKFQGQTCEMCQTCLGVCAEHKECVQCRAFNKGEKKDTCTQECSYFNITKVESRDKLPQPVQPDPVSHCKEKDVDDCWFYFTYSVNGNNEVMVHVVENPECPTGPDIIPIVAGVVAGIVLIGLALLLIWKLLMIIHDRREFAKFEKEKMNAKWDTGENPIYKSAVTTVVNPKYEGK
Integrin beta-1 (Homo sapiens) + Integrin alpha-4 (Homo sapiens), sequence (P13612 whole entry, looked up): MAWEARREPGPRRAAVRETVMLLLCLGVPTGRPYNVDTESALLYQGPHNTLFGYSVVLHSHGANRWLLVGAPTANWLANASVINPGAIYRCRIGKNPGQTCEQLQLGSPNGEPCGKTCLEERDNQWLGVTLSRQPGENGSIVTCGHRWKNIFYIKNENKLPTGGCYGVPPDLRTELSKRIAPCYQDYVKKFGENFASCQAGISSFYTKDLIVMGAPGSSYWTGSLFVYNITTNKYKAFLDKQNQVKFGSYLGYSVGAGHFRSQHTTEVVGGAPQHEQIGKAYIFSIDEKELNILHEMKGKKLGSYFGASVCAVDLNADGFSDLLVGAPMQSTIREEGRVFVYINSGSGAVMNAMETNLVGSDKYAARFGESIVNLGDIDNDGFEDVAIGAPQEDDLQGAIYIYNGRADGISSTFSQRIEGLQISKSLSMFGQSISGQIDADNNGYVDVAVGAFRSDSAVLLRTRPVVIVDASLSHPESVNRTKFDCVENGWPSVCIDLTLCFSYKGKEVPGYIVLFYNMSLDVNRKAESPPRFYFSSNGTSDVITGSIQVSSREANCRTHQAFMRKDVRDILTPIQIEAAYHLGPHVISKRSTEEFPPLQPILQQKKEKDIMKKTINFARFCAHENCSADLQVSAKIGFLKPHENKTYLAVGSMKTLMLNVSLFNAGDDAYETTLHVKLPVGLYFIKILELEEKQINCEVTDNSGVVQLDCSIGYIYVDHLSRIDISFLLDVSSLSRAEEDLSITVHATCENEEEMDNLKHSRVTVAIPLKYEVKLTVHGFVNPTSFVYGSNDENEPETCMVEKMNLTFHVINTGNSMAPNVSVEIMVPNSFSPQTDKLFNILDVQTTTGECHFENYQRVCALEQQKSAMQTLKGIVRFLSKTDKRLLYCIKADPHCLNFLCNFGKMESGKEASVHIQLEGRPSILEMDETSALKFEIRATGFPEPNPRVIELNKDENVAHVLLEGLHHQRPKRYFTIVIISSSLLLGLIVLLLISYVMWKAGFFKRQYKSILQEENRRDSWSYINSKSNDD

`O=c1cc(Cn2ccnc2)c2cc3c(cc2o1)CCC3` gave a double positive events in assay [1] of 57.6%. In assay [1], the vesicle binding response is 143% (inactive). Further, the inhibition in assay [2] is -11.3% (inactive); in assay [6], 8.12% (inactive); in assay [10], 2% (inactive). For the same compound, the superoxide response (% of plate) in assay [3] is 99.2% (inactive). Also, the aptamer binding inhibition in assay [4] was -2% (inactive). The response in assay [5] was -7.31% (inactive); in assay [7], -1.72% (inactive). Further, the binding (% of control) in assay [8] is 105% (inactive). The efflux inhibition (fraction of control) in assay [9] is 0.08 (inactive). For the same compound, the differentiation response in assay [11] is 48.8% (inactive).

Take `CCN(CC)CCN1C(=O)C(=O)/C(=C(/O)c2c(C)[nH]c(C(=O)OC)c2C)C1c1cccnc1` (centres undefined): the double positive events in assay [1] stood at 60.5%. Moreover, the vesicle binding response in assay [1] is 235% (inactive). The inhibition in assay [2] is -19.5% (inactive); in [6], 0.35% (inactive); in assay [10], 9% (inactive). Besides, the superoxide response (% of plate) in assay [3] was 95.2% (inactive). For the same compound, the aptamer binding inhibition in assay [4] was 4% (inactive). For the same compound, the values for the response in [5] and in assay [7] were 13.3% (inactive) and -2.49% (inactive), respectively. Besides, the binding (% of control) in assay [8] was 103% (inactive). Moreover, the efflux inhibition (fraction of control) in [9] is 0.05 (inactive). In addition, the differentiation response in assay [11] was -12% (inactive).

Compound `Cc1ccc2c(c1)C(O)(CC(=O)/C=C/C=C/c1ccccc1)C(=O)N2` (centres undefined) came in with a double positive events in assay [1] of 63.9%. The vesicle binding response in assay [1] is 759% (inactive). Moreover, the inhibition is -4.6% (inactive) in [2], 4.01% (inactive) in [6] and -7% (inactive) in assay [10]. In addition, the superoxide response (% of plate) in [3] was 111% (inactive). The aptamer binding inhibition in assay [4] was 2% (inactive). For the same compound, the response was -0.9% (inactive) in assay [5] and -1.15% (inactive) in assay [7]. For the same compound, the binding (% of control) in assay [8] is 99% (inactive). The efflux inhibition (fraction of control) in [9] is -0.26 (inactive). For the same compound, the differentiation response in [11] is 2.2% (inactive).

`CC[n+]1ccc2cc(OC)c(OC)cc2c1Cc1ccc(OC)c(OC)c1` displayed a double positive events in assay [1] of 64%. For the same compound, in assay [1], the vesicle binding response was 174% (inactive). Further, the inhibition is -10.5% (inactive) in assay [2], -12.4% (inactive) in assay [6] and 6% (inactive) in [10]. Moreover, the superoxide response (% of plate) in assay [3] is 98.6% (inactive). Further, the aptamer binding inhibition in assay [4] is 2% (inactive). Further, the results for the response in assay [5] and in assay [7] were -11.2% (inactive) and -0.56% (inactive), respectively. For the same compound, the binding (% of control) in [8] is 106% (inactive). For the same compound, in [9], the efflux inhibition (fraction of control) is -0.09 (inactive). Moreover, the differentiation response in assay [11] is -1.05% (inactive).

Consider `COc1ccc(C)cc1S(=O)(=O)Nc1ccc(F)cc1`, for which the double positive events in [1] is 64.5%. In assay [1], the vesicle binding response is 172% (inactive). Also, the inhibition was 5.61% (inactive) in [2], 2.42% (inactive) in [6] and 17% (inactive) in assay [10]. Also, the superoxide response (% of plate) in assay [3] is 98.8% (inactive). Further, the aptamer binding inhibition in [4] is 1% (inactive). Moreover, the response in assay [5] was 0.44% (inactive); in assay [7], -2.48% (inactive). Further, the binding (% of control) in assay [8] is 102% (inactive). Besides, in assay [9], the efflux inhibition (fraction of control) was 0.06 (inactive). Also, the differentiation response in assay [11] was -3.11% (inactive).

In the case of `O=C(c1ccccc1)N1CCN(C(=O)c2ccccc2)CC1`, in [1], the double positive events was determined as 57.3%. Besides, the vesicle binding response in assay [1] is 175% (inactive). Moreover, the results for the inhibition in [2], in [6] and in [10] were -0.43% (inactive), -3.54% (inactive) and 3% (inactive), respectively. In addition, in assay [3], the superoxide response (% of plate) was 102% (inactive). Moreover, the aptamer binding inhibition in [4] was 7% (inactive). In addition, the response was -22.4% (inactive) in assay [5] and -5.95% (inactive) in [7]. For the same compound, the binding (% of control) in [8] was 104% (inactive). For the same compound, in assay [9], the efflux inhibition (fraction of control) is -0.13 (inactive). Further, the differentiation response in [11] was 12% (inactive).

Regarding `CCCCC[C@H](O)/C=C/[C@@H]1[C@@H](C/C=C\CCCC(=O)O)[C@H]2CO[C@@H]1C2`, the double positive events in assay [1] was found to be 59%. Moreover, the vesicle binding response in [1] was 192% (inactive). For the same compound, the inhibition in assay [2] was -8.78% (inactive); in assay [6], 1.57% (inactive); in [10], -1% (inactive). Further, in [3], the superoxide response (% of plate) is 110% (inactive). The aptamer binding inhibition in assay [4] is -1% (inactive). Moreover, the values for the response in assay [5] and in assay [7] were -18.1% (inactive) and -0.38% (inactive), respectively. In addition, the binding (% of control) in assay [8] is 101% (inactive). Also, in assay [9], the efflux inhibition (fraction of control) was 0.08 (inactive). Also, in assay [11], the differentiation response was -10.9% (inactive).
